Data on 13 compounds can be found in PubChem BioAssay (NCI).

Some test systems named below: HCT-15 colon; SNB-75 CNS; SNB-19 CNS; U251 CNS; PC-3 prostate; SK-MEL-5 melanoma; UACC-62 melanoma; LOX IMVI melanoma; SK-MEL-28 melanoma; HT29 colon.
Assay in all cases: NCI-60 one-dose screen, 48 h (100 = growth as untreated, 0 = no growth, -100 = all killed)
Holding throughout (details): 10 µM unless noted

This is part of a sample that, as a whole, favours compounds with a hit. Of some 83,000 tested, about 20% had one in any assay.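 Growth was measured after 48 h exposure to one concentration of compound in 96-well plates. Values under 10 count as active.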 A number with no mark means an inactive call. The source made the active and inactive calls.

As for `COc1ccc(-c2cc(-c3cccnc3)nc3sc(C(=O)Nc4ccccc4)c(N)c23)cc1OC`, the growth with HCT-15 colon was 63.5%; in the assay with SNB-75 CNS, 82.8%; with SNB-19 CNS, 79.8%; in the assay with U251 CNS, 61.3%; in the assay on PC-3 prostate, 56.9%; in the assay on SK-MEL-5 melanoma it was 75.1%. In addition, the growth was 69.3% in the assay on UACC-62 melanoma, 60% in the assay with LOX IMVI melanoma and 73.3% with SK-MEL-28 melanoma.

Regarding `Cc1ccc(-c2cc(-c3ccccc3)n(-c3ccccc3)n2)cc1`, the growth with HCT-15 colon was 106%; in the assay on HT29 colon, 96.7%; in the assay on U251 CNS it was 97.7%; in the assay on PC-3 prostate, 99.6%; in the assay with SK-MEL-5 melanoma it was 106%; with UACC-62 melanoma, 88.2%. In addition, the growth was 99% in the assay on LOX IMVI melanoma and 98.2% in the assay with SK-MEL-28 melanoma.

In the case of `Cn1c(=O)c2[nH]c(=S)n(Cc3ccccc3)c2n(C)c1=O`, the growth in the assay with HCT-15 colon is 102%; in the assay with SNB-75 CNS it was 84.9%; with SNB-19 CNS, 99.1%; with U251 CNS it was 110%; in the assay with PC-3 prostate, 98.2%; in the assay on SK-MEL-5 melanoma, 102%. The growth was 91.8% in the assay on UACC-62 melanoma, 88.1% with LOX IMVI melanoma and 122% with SK-MEL-28 melanoma.

On to `NS(=O)(=O)c1ccc(-n2ncc3c(N/N=C/c4ccccc4)ncnc32)cc1`, for which the growth with HCT-15 colon was 108%; in the assay with SNB-75 CNS, 104%; with SNB-19 CNS it was 80.4%; in the assay on U251 CNS, 89.7%; with PC-3 prostate, 80.6%; with SK-MEL-5 melanoma, 86.7%. Besides, the growth was 96.8% in the assay with UACC-62 melanoma, 91.7% in the assay on LOX IMVI melanoma and 95.3% with SK-MEL-28 melanoma.

As for `COc1ccc(N2CCN(CC(=O)N3CCN(c4nnc(-c5ccccc5)c(-c5ccccc5)n4)CC3)CC2)cc1`, the growth is 35.9% in the assay on HCT-15 colon; 70.2% in the assay with SNB-75 CNS; 62.8% with SNB-19 CNS; 46.7% with U251 CNS; 22% with PC-3 prostate; 13.9% with SK-MEL-5 melanoma. In addition, the growth with UACC-62 melanoma was 56.7%; in the assay with LOX IMVI melanoma it was 44.6%; in the assay with SK-MEL-28 melanoma, 71.3%.

Consider `COc1ccc([N+](=O)[O-])c(S(=O)(=O)c2ccc(Cl)cc2)n1`, for which the growth in the assay on HCT-15 colon was 27.2%; in the assay on SNB-75 CNS, 78%; in the assay on SNB-19 CNS it was 92%; in the assay on U251 CNS, 95.6%; in the assay on PC-3 prostate, 92.3%; with SK-MEL-5 melanoma, 91.6%. The results for the growth in the assay on UACC-62 melanoma, in the assay on LOX IMVI melanoma and with SK-MEL-28 melanoma were 89.1%, 10.7% and 82%, respectively.

Consider `O=C(N/N=C/c1cccc(O)c1O)c1ccccc1`, for which the growth in the assay on HCT-15 colon is 22.7%; in the assay on HT29 colon, 26.4%; in the assay on SNB-19 CNS it was 35.7%; in the assay on PC-3 prostate, 28.9%; with SK-MEL-5 melanoma, 0.968% (active); with UACC-62 melanoma, -9.23% (active). Besides, the growth with LOX IMVI melanoma was 7.69% (active); with SK-MEL-28 melanoma, 30.5%.

For `COc1cc(/C=C/c2cc(/C=C/c3ccc(O)c(OC)c3)n(C(=O)Cc3ccccc3)n2)ccc1O`, the growth is 6.11% (active) in the assay on HCT-15 colon; 0.658% (active) with SNB-75 CNS; 7.03% (active) in the assay on SNB-19 CNS; -2.58% (active) in the assay with U251 CNS; 3.01% (active) in the assay with PC-3 prostate; -31.8% (active) with SK-MEL-5 melanoma. For the same compound, the growth is 1.59% (active) with UACC-62 melanoma, 5.18% (active) with LOX IMVI melanoma and -4.66% (active) with SK-MEL-28 melanoma.

With `O=C1/C=C/[C@@H](O)[C@@H]2C[C@@H](O)C[C@H]2/C=C/CCC[C@H](CO)O1`, the growth in the assay on HCT-15 colon is 26.2%; in the assay on SNB-75 CNS, 35.7%; in the assay on SNB-19 CNS, 48.8%; in the assay with U251 CNS it was 24.1%; in the assay with PC-3 prostate, 39.5%; in the assay with SK-MEL-5 melanoma it was -88% (active). The growth is 15.8% in the assay on UACC-62 melanoma, -44.8% (active) in the assay on LOX IMVI melanoma and -18.8% (active) with SK-MEL-28 melanoma.

In the case of `Cc1cc(C(=O)Nc2ccc3cc(CN4CCOCC4)ccc3n2)c(C)n1-c1ccccc1`, the growth in the assay on HCT-15 colon is 40.4%; with SNB-75 CNS, 15.5%; in the assay with SNB-19 CNS, 77%; with U251 CNS, 46.3%; in the assay with PC-3 prostate, 4.55% (active); in the assay with SK-MEL-5 melanoma it was -38.1% (active). The growth is 7.01% (active) with UACC-62 melanoma, 24.2% in the assay on LOX IMVI melanoma and 27.9% with SK-MEL-28 melanoma.

Take `CCN(CC)CCCCCCCNc1c2ccc(Cl)cc2nc2ccc(OC)cc12`: the growth with HCT-15 colon is -5.62% (active); with SNB-75 CNS, -94.1% (active); in the assay with SNB-19 CNS it was -10.1% (active); in the assay on U251 CNS, -70.2% (active); in the assay with PC-3 prostate, -56.1% (active); in the assay on SK-MEL-5 melanoma it was -100% (active). Further, the growth in the assay on UACC-62 melanoma is -55% (active); with LOX IMVI melanoma, -7.86% (active); in the assay on SK-MEL-28 melanoma, -77.4% (active).

`COc1cccc(C=Nc2cc(C(C)C)c(O)cc2C)c1O`: the growth in the assay on HCT-15 colon was 96%; with SNB-75 CNS, 88.3%; in the assay on SNB-19 CNS, 93.2%; in the assay on U251 CNS, 96%; in the assay with PC-3 prostate it was 92.8%; in the assay with SK-MEL-5 melanoma, 104%. Besides, the growth was 91.9% with UACC-62 melanoma, 94.8% in the assay on LOX IMVI melanoma and 116% in the assay on SK-MEL-28 melanoma.

As for `COc1cc(/C=C2\CN(S(=O)(=O)c3ccc(C)cc3)C/C(=C\c3cc(CN4CCOCC4)c(O)c(OC)c3)C2=O)cc(CN2CCOCC2)c1O`, the growth in the assay with HCT-15 colon was -31.3% (active); in the assay with SNB-75 CNS, 25.8%; in the assay on SNB-19 CNS, 12.9%; in the assay with U251 CNS, 15.5%; in the assay on PC-3 prostate, 2.79% (active); in the assay with SK-MEL-5 melanoma, -63.4% (active). Also, the values for the growth with UACC-62 melanoma, with LOX IMVI melanoma and in the assay with SK-MEL-28 melanoma were -45.8% (active), -49.3% (active) and -33.2% (active), respectively.
